In PubChem BioAssay AID652016 (National Center for Advancing Translational Sciences (NCATS), 2013):
Inconclusive results are not listed. Entries that show only a call come without a potency. Active and inactive are the calls of the source. The call rests on the fitted dose curve; in most records, active means well fitted inhibition curve with a large enough effect; inconclusive means small, poorly fitted or top-dose-only effect; inactive means flat fitted curve, though single readings scatter.

Biological target: Luciferin 4-monooxygenase (Photinus pyralis) (UniProt P08659)
Assay: qHTS Assay for Inhibitors of Firefly Luciferase from the GSK Published Protein Kinase Inhibitor Set
Settings: purified firefly luciferase, luminescence inhibition; series mostly up to 57.5 µM
Method in brief: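 Purified P. pyralis luciferase, 10nM, with 10uM D-luciferin and 10uM ATP in 50mM Tris acetate pH 7.5, 10mM Mg acetate, 0.01% Tween-20, 0.05% BSA. Titration ~60uM to 300pM; luminescence read after about 5 min.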
Potency means the concentration at half of the fitted maximal effect.

Chain of Luciferin 4-monooxygenase (Photinus pyralis) (P08659 whole entry, looked up): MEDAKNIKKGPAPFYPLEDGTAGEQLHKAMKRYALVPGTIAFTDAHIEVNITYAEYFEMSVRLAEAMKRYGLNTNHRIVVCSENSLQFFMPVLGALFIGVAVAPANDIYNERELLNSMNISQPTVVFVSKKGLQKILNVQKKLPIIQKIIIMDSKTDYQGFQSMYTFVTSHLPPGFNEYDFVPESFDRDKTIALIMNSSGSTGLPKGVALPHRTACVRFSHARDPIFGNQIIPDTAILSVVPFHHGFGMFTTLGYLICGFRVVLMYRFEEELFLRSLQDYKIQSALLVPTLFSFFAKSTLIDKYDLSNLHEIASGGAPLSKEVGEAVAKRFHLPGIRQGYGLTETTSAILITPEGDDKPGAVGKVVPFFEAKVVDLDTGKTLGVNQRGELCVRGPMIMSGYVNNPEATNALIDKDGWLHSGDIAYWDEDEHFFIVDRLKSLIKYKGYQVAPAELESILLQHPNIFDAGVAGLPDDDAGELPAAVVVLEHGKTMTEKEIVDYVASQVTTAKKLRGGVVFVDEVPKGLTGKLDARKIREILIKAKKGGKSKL

| SMILES | Potency |
| --- | --- |
| CS(=O)(=O)CCNCc1cc(-c2cc3c(Nc4ccc(OCc5cccc(F)c5)c(Cl)c4)ncnc3s2)cs1 | inactive |
| CCCN1CCC(c2ccc(Nc3nc(Nc4cc(F)ccc4C(N)=O)c4cc[nH]c4n3)c(OC)c2)CC1 | inactive |
| NS(=O)(=O)c1ccc(Nc2cc(-c3ccc(O)c(F)c3)[nH]n2)cc1 | inactive |
| COc1ccc(-c2oc3ncnc(N)c3c2-c2ccc(NC(=O)Nc3cc(C(F)(F)F)ccc3F)cc2)cc1 | inactive |
| COc1cc2c(cc1Nc1nc(Nc3ccsc3C(N)=O)c3cc[nH]c3n1)N(C(=O)CN(C)C)CCC2 | inactive |
| Cc1nc(-c2ccccc2)n2nc(NCCCN3CCOCC3)ncc12 | inactive |
| CNC(=O)c1cncc(C=Cc2c(Cl)cccc2Cl)c1 | 16.3 µM (active) |
| COc1cc2ncn(-c3cc(OCc4ccccc4C(F)(F)F)c(C(N)=O)s3)c2cc1OC | inactive |
| CCCNc1cccc(-n2ncc3c(NN=Cc4ccncc4)ncnc32)c1 | inactive |
| COc1cc(C)c(N(C)C(=O)CN(C)C)cc1Nc1nc(Nc2cccc(F)c2C(N)=O)c2cc[nH]c2n1 | inactive |
| Cc1cc(Cl)cc2c(N=Nc3ccc(S(N)(=O)=O)cc3)c(O)[nH]c12 | inactive |
| O=C(Nc1n[nH]c2nc(-c3ccco3)ccc12)C1CC1 | inactive |
| COc1ccc(-c2nn3ncccc3c2-c2ccnc(Nc3ccc4c(c3)OCCO4)n2)cc1 | inactive |
| COc1cc(C=NNc2ncnc3c2cnn3-c2ccccc2)ccc1O | inactive |
| CNC(=O)c1sc(-n2cnc3cc(OC)c(OC)cc32)cc1OCc1ccccc1C(F)(F)F | inactive |
| ON=C1CCc2cc(-c3nc(C4CCNCC4)[nH]c3-c3ccncc3)ccc21 | inactive |
| COc1ccc(CNC(=O)c2ccc(-c3cc(-c4nnc(C)o4)ccc3C)cc2)cc1 | inactive |

| SMILES | Potency |
| --- | --- |
| COc1ccccc1Nc1ncc(-c2ccccc2)o1 | 1.03 µM (active) |
| CCn1c(-c2nonc2N)nc2c(N3CCCC3)nccc21 | inactive |
| COC(=O)Nc1nc2ccc(Oc3ccc(NC(=O)Nc4cccc(C(=O)O)c4)cc3)cc2[nH]1 | 0.116 µM (active) |
| CCc1nn2ncccc2c1-c1ccnc(NC2CC2)n1 | inactive |
| c1ccc(Nc2ncc(-c3ccccc3)o2)cc1 | 0.259 µM (active) |
| CCn1cc(-c2ccnc3[nH]ccc23)c(-c2cccc(NC(=O)Nc3ccc(OCc4ccccc4)cc3)c2)n1 | inactive |
| Fc1ccc(-c2ncn(CCCN3CCOCC3)c2-c2ccncc2)cc1 | inactive |
| N#Cc1cccc(Nc2ncc(-c3ccccc3)o2)c1 | 1.03 µM (active) |
| COc1cccc(-c2c[nH]c3c(NN=Cc4ccncc4)ncnc23)c1 | 5.8 µM (active) |
| CCn1c(-c2nonc2N)nc2cncc(C(=O)N3CCC(N)C3)c21 (centres undefined) | inactive |
| COc1cccc(COc2cc(-n3cnc4ccccc43)sc2C(N)=O)c1 | inactive |
| CCOc1nccc2c1nc(-c1nonc1N)n2CC | inactive |
| Nc1nccc(-c2c(-c3ccc(F)cc3)ncn2CCCN2CCOCC2)n1 | inactive |
| CS(=O)(=O)CCNCc1nc(-c2ccc3ncnc(Nc4ccc(F)c(Cl)c4)c3c2)cs1 | inactive |
| CC(=O)Nc1cccc(C#Cc2cncnc2Nc2ccc(OCc3cccc(F)c3)c(Cl)c2)n1 | inactive |
| O=C(OC1CNC(C#Cc2cc3ncnc(Nc4ccc5c(ccn5Cc5cc(F)ccc5F)c4)c3s2)C1)N1CCOCC1 (centres undefined) | inactive |
| Fc1ccc(-c2nn3ccccc3c2-c2ccncc2)cc1 | 1.16 µM (active) |
